The source made the active and inactive calls.
What was measured:
[1] = target: Albumin (Bos taurus) (UniProt P02769); assay: bovine serum albumin binders on microarray, profiling panel, artefact control for SMM control protein annotation, biochemical, small-molecule microarray, Alexa647 label, 635/667 nm fluorescence (AID 1118); details: BSA-A647 binding, fluorescence 635 nm, higher = more signal;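 further: score merges 667 nm emission intensity and signal-to-noise per printed compound spot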
[2] = small-molecule microarray binders of probe aXIP, primary screen, biochemical, NeuroSMM set, 635/667 nm fluorescence (AID 1119); details: higher = more signal, called active from +8 up or from −8 down;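 further: probe is the protein aXip251-270 applied at 1 µg/mL to compound-printed slides; binding of probe to printed compounds measured as 667 nm fluorescence plus signal to noise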
[3] = small-molecule binders of probe aNOTCH3, primary screen, biochemical, small-molecule microarray, 635/667 nm fluorescence (AID 1120); details: higher = more signal;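 further: probe is a biotin-tagged antibody raised against NOTCH3 rather than NOTCH3 protein; score merges spot fluorescence near 667 nm with spot signal to noise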
[4] = small-molecule binders of probe aNOTCH2, primary screen, biochemical, small-molecule microarray, 635/667 nm fluorescence (AID 1121); details: higher = more signal;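 further: score merges feature fluorescence read at 667 nm with its signal to noise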
[5] = target: Carbonic anhydrase 2 (Homo sapiens) (UniProt P00918); assay: CAII small-molecule binders, profiling panel, biochemical, small-molecule microarray, Alexa647-labelled CAII (AID 1122); details: CAII-A647 binding fluorescence, higher = more signal
[6] = COS7 lysate on small-molecule microarray, probe aHis, 635 nm (AID 1123); details: COS7 cell lysate, fluorescence, higher = more signal;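 further: z-score combines 667nm fluorescence intensity with signal-to-noise per printed compound spot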
[7] = compound binding in COS7 lysate, probe aLAP1, primary screen, cell lysate, small-molecule microarray (AID 1124); details: probe aLAP1, fluorescence, higher = more signal;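 further: lysate comes from COS7 cells expressing LAP1 and is applied at 0.3 µg/mL; score merges spot fluorescence near 667 nm with signal-to-noise over triplicate slides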
[8] = test system: Sam68 (KHDRBS1); assay: Sam68 small-molecule binders, primary screen, biochemical, small-molecule microarray, 635 nm fluorescence (AID 1125); details: small-molecule microarray binding, higher = more signal;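 further: score merges 667 nm channel intensity with signal to noise over triplicate slides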
[9] = test system: Chordin-like protein 2 (CHRDL2); assay: CHRDL2 small-molecule binders, primary screen, biochemical, small-molecule microarray, 635 nm fluorescence (AID 1126); details: small-molecule microarray binding, fluorescence 635 nm; higher = more signal;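 further: printed compound slides probed with Chrdl2 protein at 4 µg/mL for 1 h at 4 C; score merges 667 nm emission intensity with signal to noise over three replicate slides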
[10] = target: Concanavalin-A (Canavalia ensiformis) (UniProt P02866); assay: ConA small-molecule binders, primary screen, artefact control for SMM control protein annotation, biochemical, small-molecule microarray, Alexa647 label, 635 nm (AID 1127); details: ConA-A647 binding fluorescence, higher = more signal;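 further: z combines 667 nm emission intensity with signal-to-noise across three replicate slides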
Chain of Concanavalin-A (Canavalia ensiformis) (P02866 whole entry, looked up): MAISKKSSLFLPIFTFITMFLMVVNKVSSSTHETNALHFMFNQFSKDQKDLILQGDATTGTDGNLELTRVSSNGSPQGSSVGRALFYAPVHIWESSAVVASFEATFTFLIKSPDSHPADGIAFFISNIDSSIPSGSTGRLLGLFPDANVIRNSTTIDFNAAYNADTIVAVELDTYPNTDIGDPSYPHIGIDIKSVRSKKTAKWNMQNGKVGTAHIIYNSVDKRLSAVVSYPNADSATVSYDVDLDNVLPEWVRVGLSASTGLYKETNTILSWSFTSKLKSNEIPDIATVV

[11] = anti-His antibody binders, primary screen, artefact control for SMM control protein annotation, biochemical, small-molecule microarray, 635 nm fluorescence (AID 1128); details: anti-His Alexa647 antibody binding, higher = more signal;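 further: score merges feature fluorescence with signal-to-noise for each printed compound spot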
[12] = test system: Human papillomavirus type 1a E7 protein (residues 1-88); assay: HPV1a E7 small-molecule binders, primary screen, biochemical, small-molecule microarray, residues 1-88, 635 nm (AID 1129); details: small-molecule microarray binding, fluorescence 635 nm; higher = more signal
[13] = target: Focal adhesion kinase 1 (Homo sapiens) (UniProt Q05397); assay: small-molecule microarray binders of FAK, primary screen, biochemical, 635/667 nm fluorescence, BSA, DTT (AID 1130); details: PTK2 binding, 635 nm fluorescence, higher = more signal;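 further: composite of spot emission at 667 nm and signal to noise over triplicate slides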
Chain of Focal adhesion kinase 1 (Homo sapiens) (Q05397 whole entry, looked up): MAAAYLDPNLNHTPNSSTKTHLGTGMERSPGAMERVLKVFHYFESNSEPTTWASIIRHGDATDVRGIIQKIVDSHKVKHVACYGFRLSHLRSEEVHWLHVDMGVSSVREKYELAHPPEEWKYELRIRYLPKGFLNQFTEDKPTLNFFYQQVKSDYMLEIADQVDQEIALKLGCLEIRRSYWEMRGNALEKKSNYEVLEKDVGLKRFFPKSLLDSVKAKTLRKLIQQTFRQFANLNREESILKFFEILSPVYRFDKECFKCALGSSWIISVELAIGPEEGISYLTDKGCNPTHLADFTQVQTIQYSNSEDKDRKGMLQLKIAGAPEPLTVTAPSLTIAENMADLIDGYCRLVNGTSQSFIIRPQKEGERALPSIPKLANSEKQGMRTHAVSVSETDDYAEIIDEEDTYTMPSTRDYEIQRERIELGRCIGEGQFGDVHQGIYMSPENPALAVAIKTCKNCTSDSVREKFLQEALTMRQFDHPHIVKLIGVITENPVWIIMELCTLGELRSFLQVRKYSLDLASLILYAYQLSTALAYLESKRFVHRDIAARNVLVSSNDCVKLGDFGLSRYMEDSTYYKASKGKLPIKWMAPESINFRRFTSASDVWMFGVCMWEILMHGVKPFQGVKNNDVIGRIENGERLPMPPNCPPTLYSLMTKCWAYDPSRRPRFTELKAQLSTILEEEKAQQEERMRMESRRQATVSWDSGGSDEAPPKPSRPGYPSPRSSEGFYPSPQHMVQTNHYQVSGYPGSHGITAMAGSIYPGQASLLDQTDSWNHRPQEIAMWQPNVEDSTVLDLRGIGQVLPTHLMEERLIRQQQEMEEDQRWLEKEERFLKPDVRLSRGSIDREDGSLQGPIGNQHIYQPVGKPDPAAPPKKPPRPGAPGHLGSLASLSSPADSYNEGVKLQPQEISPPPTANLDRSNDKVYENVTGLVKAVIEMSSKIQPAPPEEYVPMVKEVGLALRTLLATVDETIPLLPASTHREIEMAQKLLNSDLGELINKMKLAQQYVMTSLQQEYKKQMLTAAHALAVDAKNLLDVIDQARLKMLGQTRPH

[14] = test system: Fibrinogen (Alexa647-labelled); assay: fibrinogen binders on compound microarrays, profiling panel, artefact control for SMM control-protein annotation, biochemical, small-molecule microarray, 635/667 nm fluorescence (AID 1131); details: fibrinogen-A647 binding fluorescence, higher = more signal;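 further: z-score merges 667 nm fluorescence with per-spot signal-to-noise over triplicate slides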
[15] = target: Follistatin (Homo sapiens) (UniProt P19883); assay: follistatin binders on small-molecule microarrays, primary screen, biochemical, small-molecule microarray, 635/667 nm fluorescence (AID 1132); details: FST binding, 635 nm fluorescence, higher = more signal
Chain of Follistatin (Homo sapiens) (P19883 whole entry, looked up): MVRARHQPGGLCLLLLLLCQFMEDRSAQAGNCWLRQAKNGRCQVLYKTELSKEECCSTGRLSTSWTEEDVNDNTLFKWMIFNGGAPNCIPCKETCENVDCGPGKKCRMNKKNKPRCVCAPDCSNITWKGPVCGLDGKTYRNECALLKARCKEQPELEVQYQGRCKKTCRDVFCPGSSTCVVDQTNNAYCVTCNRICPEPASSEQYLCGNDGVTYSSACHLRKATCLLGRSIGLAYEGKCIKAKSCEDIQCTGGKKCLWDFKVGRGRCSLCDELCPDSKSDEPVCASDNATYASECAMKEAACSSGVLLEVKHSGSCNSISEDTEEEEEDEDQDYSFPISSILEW

[16] = target: Fibroblast growth factor 2 (Homo sapiens) (UniProt P09038); assay: FGF2 binders on small-molecule microarrays, primary screen, biochemical, small-molecule microarray, 635/667 nm fluorescence (AID 1133); details: small-molecule microarray binding, FGF2, fluorescence 635/667; higher = more signal
Chain of Fibroblast growth factor 2 (Homo sapiens) (P09038 whole entry, looked up): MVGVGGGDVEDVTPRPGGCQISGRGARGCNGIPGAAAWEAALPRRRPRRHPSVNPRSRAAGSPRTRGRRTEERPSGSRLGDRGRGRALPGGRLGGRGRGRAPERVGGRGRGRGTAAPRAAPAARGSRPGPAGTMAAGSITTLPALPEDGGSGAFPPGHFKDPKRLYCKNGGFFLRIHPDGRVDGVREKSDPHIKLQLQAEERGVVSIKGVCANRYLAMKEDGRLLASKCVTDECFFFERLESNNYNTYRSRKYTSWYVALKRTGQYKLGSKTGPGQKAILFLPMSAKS

[17] = mitochondrial membrane potential change in A549 cells, profiling panel, cell-based, JC-1 fluorescence, basal, 24 h, 100 nL (AID 1138); details: higher = more signal;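 further: A549 lung adenocarcinoma cells under basal conditions with no added stimulus; test concentration not given here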
[18] = test system: Lefty1; assay: Lefty1 binders on small-molecule microarrays, primary screen, biochemical, small-molecule microarray, 635/667 nm fluorescence (AID 1139); details: small-molecule microarray binding, fluorescence 635/667; higher = more signal
[19] = test system: wheat germ agglutinin (Triticum aestivum), Alexa647-labelled; assay: wheat germ agglutinin binders on compound microarrays, profiling panel, artefact control for SMM control-protein annotation, biochemical, small-molecule microarray, 635/667 nm fluorescence (AID 1140); details: WGA-A647 binding, 635 nm fluorescence, higher = more signal;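 further: score merges 667 nm feature emission with signal to noise over triplicate slides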
[20] = target: Luciferin 4-monooxygenase (Photinus pyralis) (UniProt P08659); assay: firefly luciferase enzyme inhibitors, primary screen, biochemical, luminescence, purified enzyme, 2006 set (AID 1141); details: SteadyGlo luminescence, 30 min, higher = more signal, called active from +8 up or from −8 down;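 further: cell-free assay with purified firefly luciferase at 100 ng per well in PBS; test concentration not given here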
Chain of Luciferin 4-monooxygenase (Photinus pyralis) (P08659 whole entry, looked up): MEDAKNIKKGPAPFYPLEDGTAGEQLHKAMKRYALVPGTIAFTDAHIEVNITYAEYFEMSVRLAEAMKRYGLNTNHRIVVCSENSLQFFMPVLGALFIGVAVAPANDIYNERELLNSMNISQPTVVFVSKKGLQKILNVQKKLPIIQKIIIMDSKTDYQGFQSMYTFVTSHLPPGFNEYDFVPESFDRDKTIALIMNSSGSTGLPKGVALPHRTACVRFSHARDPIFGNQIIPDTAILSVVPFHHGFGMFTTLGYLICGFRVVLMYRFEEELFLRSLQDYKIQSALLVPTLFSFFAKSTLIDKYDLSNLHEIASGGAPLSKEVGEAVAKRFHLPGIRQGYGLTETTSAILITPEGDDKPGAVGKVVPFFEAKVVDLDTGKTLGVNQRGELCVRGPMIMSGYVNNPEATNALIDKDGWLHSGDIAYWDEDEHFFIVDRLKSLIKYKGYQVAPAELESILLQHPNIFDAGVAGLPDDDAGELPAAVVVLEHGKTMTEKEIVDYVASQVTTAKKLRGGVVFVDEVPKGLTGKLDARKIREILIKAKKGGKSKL

Chain of Albumin (Bos taurus) (P02769 whole entry, looked up): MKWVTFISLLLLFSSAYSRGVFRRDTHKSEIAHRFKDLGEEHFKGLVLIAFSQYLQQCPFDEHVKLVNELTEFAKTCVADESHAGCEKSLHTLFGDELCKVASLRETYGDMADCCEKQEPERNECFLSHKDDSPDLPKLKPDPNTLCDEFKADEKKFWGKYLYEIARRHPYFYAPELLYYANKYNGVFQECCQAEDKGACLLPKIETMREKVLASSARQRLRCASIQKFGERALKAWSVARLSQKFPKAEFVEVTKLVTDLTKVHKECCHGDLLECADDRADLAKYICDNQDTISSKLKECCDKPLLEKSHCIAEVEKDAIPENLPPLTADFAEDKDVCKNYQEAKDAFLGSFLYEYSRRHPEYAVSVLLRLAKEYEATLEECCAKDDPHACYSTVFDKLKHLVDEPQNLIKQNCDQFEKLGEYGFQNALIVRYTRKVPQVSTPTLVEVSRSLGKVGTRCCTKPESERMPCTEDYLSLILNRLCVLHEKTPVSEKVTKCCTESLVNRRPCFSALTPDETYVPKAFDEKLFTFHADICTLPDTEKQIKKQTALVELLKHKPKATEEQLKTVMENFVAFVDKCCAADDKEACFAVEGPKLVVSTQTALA

Row | Structure (SMILES) | composite z-score [1] | composite Z-score [2] | composite z-score [3] | composite z-score [4] | composite z-score [5] | composite z-score [6] | composite z-score [7] | composite z-score [8] | composite z-score [9] | composite z-score [10] | composite z-score [11] | composite z-score [12] | composite z-score [13] | composite z-score [14] | composite z-score [15] | composite z-score [16] | z-score [17] | composite z-score [18] | composite z-score [19] | z-score [20]
1 | CCOC(=O)NN=C1C[C@@H](O)[C@@H](O)[C@@H]2[C@@H]3C(=O)N(c4ccc(F)cc4F)C(=O)[C@@H]3CC[C@H]12 | 0.123 | -0.623 (inactive) | -0.0879 | -0.107 | -0.0212 | 0.0971 | 0.0173 | 0.108 | 0.529 | 0.0692 | 0.142 | 0.301 | -0.0292 | 0.233 | 0.515 | 0.577 | -0.778 | 0.449 | 0.161 | 1.18 (inactive)
2 | CCN1C(=O)[C@H]2[C@H]3[C@H](O)[C@H](O)CC(=NNC(=O)OCc4ccccc4)[C@H]3CC[C@H]2C1=O | 0.185 | -0.431 (inactive) | 0.0145 | -0.129 | -0.0576 | 0.0949 | -0.198 | -0.813 | -0.0255 | 0.514 | 0.0371 | -0.601 | -0.117 | 0.0307 | -0.238 | 0.215 | -0.538 | 0.235 | 0.136 | 0.69 (inactive)
3 | CO[C@@H](C(C)C)[C@@H](C)C1OC(=O)CC1O (stereo not given in full) | -0.145 | 0.0923 (inactive) | -0.159 | -0.166 | -0.169 | -0.18 | -0.542 | -0.22 | -0.598 | -0.347 | -0.647 | -0.579 | 0.0539 | -1.29 | -0.989 | -0.278 | 0.000179 | -0.633 | -0.282 | 0.159 (inactive)
4 | CCc1cc2c(nc1CC)CCN(CCC(C)=NOC(C)CN1CCCCc3nc(C)c(C)cc31)C2 (stereo not given) | 0.0846 | 0.73 (inactive) | 0.0696 | -0.0194 | 0.467 | 1.64 | 0.304 | 1.28 | 0.911 | 1.17 | 0.575 | 1.18 | -0.048 | 0.874 | 1.18 | 0.557 | 2.45 | 0.979 | 0.439 | -0.0579 (inactive)
5 | CC(C)=CCCC(C)=CCON=C1C[C@@H](O)[C@@H](O)[C@@H]2[C@@H]3C(=O)N([C@@H](C)c4ccccc4)C(=O)[C@@H]3CC[C@@H]12 | 0.0686 | -0.283 (inactive) | -0.0311 | -0.0194 | 0.043 | 0.157 | 0.0404 | 0.121 | 1.04 | 0.6 | 0.509 | 0.499 | 0.276 | 0.297 | 0.462 | 0.58 | -0.569 | 0.6 | 0.0833 | 0.391 (inactive)
6 | COC(=O)[C@@H]1CC[C@H](C)[C@@H](c2ccc(Br)cc2)N1C[C@@H](O)CN=[N+]=[N-] | -0.236 | -0.509 (inactive) | 0.0016 | -0.18 | -0.0121 | 0.23 | 0.546 | 0.56 | 0.401 | -0.0032 | 0.215 | -0.0633 | -0.0902 | 0.128 | 0.4 | 0.4 | -0.822 | 0.45 | -0.0107 | 0.0386 (inactive)
7 | O=C1[C@H]2[C@H]3[C@H](O)[C@H](O)CC(=NO[C@@H]4O[C@H](CO)[C@@H](O)[C@H](O)[C@H]4O)[C@@H]3CC[C@H]2C(=O)N1C[C@@H]1CCCO1 | 0.587 | -0.258 (inactive) | -0.243 | -0.131 | 0.212 | 0.146 | -0.136 | 1.1 | 0.183 | 0.51 | 0.142 | 1.15 | 0.142 | 0.907 | 0.396 | 0.4 | -1.08 | 0.649 | 0.326 | 0.954 (inactive)
8 | COc1ccc(O[C@H]2C=C[C@@H](c3ccccc3)O[C@@H]2CON=C2c3cc(OC)ccc3O[C@H](c3cccc(OC)c3)[C@H]2O)cc1 | 0.322 | -0.222 (inactive) | -0.122 | -0.255 | 0.417 | 0.567 | 1.15 | 0.164 | 0.171 | -0.996 | -0.622 | 0.463 | 0.121 | -0.413 | 0.618 | 1.63 | 0.0904 | 1.1 | 0.701 | 1.16 (inactive)
9 | C=CC[C@@H]1C=C[C@H](ON=C(C)CCN2CCCCc3nc(C)c(C)cc32)[C@@H](CO)O1 | 0.0868 | 0.325 (inactive) | -0.0304 | -0.14 | 0.226 | 0.588 | 0.155 | 0.972 | 1.47 | -0.223 | -0.833 | -0.0192 | 0.499 | 0.635 | 1.39 | 1.36 | 0.143 | 1.56 | 0.607 | 1.38 (inactive)
10 | COC(=O)[C@H](C)NC(=O)CCC1CC(OC(=O)NCc2cccc3ccccc23)CC2(CCCC(COC(=O)NCCc3ccccc3OC)O2)O1 (stereo not given in full) | 0.707 | -0.18 (inactive) | 0.0893 | -0.185 | 0.548 | 1.06 | -0.557 | 1.3 | 0.409 | 0.917 | 1.13 | 1.18 | 0.656 | 0.661 | 0.941 | 0.544 | -0.358 | 0.89 | 0.316 | 0.603 (inactive)

From PubChem BioAssay
